Assay [1] in a line: qHTS profiling of the MIPE4 collection as inhibitors of Plasmodium falciparum (3D7) proliferation (AID 743344). To be noted: P. falciparum 3D7 in erythrocytes, SYBR Green DNA fluorescence, 72 h; at 28.5 µM unless noted. The gist of the method: (§1)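 Erythrocytes infected with P. falciparum (0.3% parasitemia, 2.5% hematocrit) incubated with compounds 72 h at 37 C, 5% CO2. Lysis with saponin/Triton buffer containing SYBR Green I, overnight at room temperature in the dark; DNA fluorescence (485/535 nm) normalised to 0.29 uM artemisinin and DMSO.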

Assay [2] can be described thus: qHTS profiling of the MIPE4 collection as inhibitors of Plasmodium falciparum (DD2) proliferation (AID 743345). To be noted: P. falciparum Dd2 in erythrocytes, SYBR Green DNA, 72 h; at 28.5 µM unless noted. The gist of the method: as §1
The nature of assay [3]: qHTS profiling of the MIPE4 collection as inhibitors of Plasmodium falciparum (DD2) proliferation (Rep 2) (AID 743346). To be noted: P. falciparum Dd2 in erythrocytes, SYBR Green DNA, 72 h; at 28.5 µM unless noted. In outline: as §1
Assay [4] can be described thus: qHTS profiling of the MIPE4 collection as inhibitors of Plasmodium falciparum (HB3) proliferation (AID 743347).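 Further: plate controls were DMSO vehicle wells for no effect and artemisinin wells for full effect.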 The note with it: P. falciparum HB3 in erythrocytes, SYBR Green DNA, 72 h; at 28.5 µM unless noted. The gist of the method:
as §1

Assay [5] can be described thus: High-throughput drug toxicity screening in the BPDCN cell line Gen2.2 (AID 1224824). To be noted: Gen2.2 BPDCN cells; at 45.8 µM (top of the series) unless noted. In outline:
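Seed 500 exponentially growing Gen2.2 cells/well; add compounds by pin tool; incubate 48 h, 37 °C, 5% CO2; add CellTiter-Glo, 15 min RT; read luminescence. % activity vs DMSO (100%) and bortezomib (0%).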

The nature of assay [6]: High-throughput drug toxicity screening in the BPDCN cell line Cal-1 (AID 1224825). To be noted: Cal-1 BPDCN cell viability, qHTS; at 45.8 µM (top of the series) unless noted. In outline:
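Exponentially growing Cal-1 cells, 500 per well in phenol red-free RPMI with 10% FBS, were exposed to compounds for 48 h at 37 °C, 5% CO2. Viability was read by CellTiter-Glo luminescence and normalised to DMSO (100%) and 9.2 uM bortezomib (0%).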

Assay [7] in a line: qHTS assay for measurement of the activity of small molecule inhibitors on Zika virus induced Caspase-3 activity in human iPSC derived neural progenitor cells (hNPCs) (AID 1224857; active means well fitted curve in the direction sought with a large enough effect; an effect the other way counts as inactive or inconclusive; further: % of control where 0% means no effect; nearly all actives have a fitted effect of over 65% in size). The gist of the method:
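Percent inhibition of virus-induced caspase-3/7 luminescence (Caspase-Glo), scaled between uninfected cells and Zika-infected cells. hNPCs received compound 1 hr before ZIKV at 2 FFU/cell, with 6 hours infection at 37 C.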

Assay [8] is described as follows: qHTS assay for measurement of the activity of small molecule inhibitors on Zika virus induced Caspase-3 activity in human astrocytoma cells (AID 1224859; active means well fitted curve in the direction sought with a large enough effect; an effect the other way counts as inactive or inconclusive;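 further: plate controls were ZIKV-infected untreated cells for no effect and uninfected cells for full effect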). In outline:
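Luminescent caspase-3/7 read-out (30 min reagent, room temperature) in human SNB-19 cells infected 6 h with ZIKV (2 FFU/cell) after 1 h compound pre-incubation; Data were normalised to uninfected and infected wells.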

Assay [9] is described as follows: qHTS Screen of the MIPE 4.0 Collection Against Ewings Sarcoma (TC71) (AID 1259253; active means well fitted curve in the direction sought with a large enough effect; an effect the other way counts as inactive or inconclusive; further: nearly all actives have a fitted effect of over 40% in size; further: potency means the concentration at half of the fitted maximal effect). The gist of the method:
(§2)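 Compound titrations go onto adherent log-phase cells 4 h after seeding, incubate 48 h at 37C, then CellTiter-Glo luminescence reports viability relative to DMSO and cell-free controls.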

Assay [10] is described as follows: qHTS Screen of the MIPE 4.0 Collection Against Ewings Sarcoma (TC32) (AID 1259256; active means well fitted curve in the direction sought with a large enough effect; an effect the other way counts as inactive or inconclusive; further: nearly all actives have a fitted effect of over 45% in size; further: potency means the concentration at half of the fitted maximal effect). The gist of the method: as §2
Assay [11] in a line: qHTS profiling for inhibitors of Plasmodium falciparum (3D7) proliferation (AID 743322).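 Further: infected erythrocytes exposed to compound for 72 h before lysis; 100% = DMSO vehicle wells and 0% = 0.29 µM artemisinin.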 The note with it: P. falciparum 3D7 proliferation; at 28.7 µM (top of the series). In outline: as §1
Assay [12] is described as follows: qHTS profiling for inhibitors of Plasmodium falciparum (DD2) proliferation (AID 743323). The note with it: lower = more inhibition; at 28.7 µM (top of the series). The gist of the method: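 Parasite proliferation measured via DNA-dye fluorescence, as uninfected erythrocytes lack DNA. Cultures at 0.3% parasitemia and 2.5% hematocrit incubated 72 h with compound; signal scaled between vehicle and 0.29 uM artemisinin wells.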

Assay [13] in a line: qHTS profiling for inhibitors of Plasmodium falciparum (HB3) proliferation (AID 743324; active means well fitted curve in the direction sought with a large enough effect; an effect the other way counts as inactive or inconclusive;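 further: 100% = DMSO vehicle wells and 0% = artemisinin-treated control wells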). The note with it: Plasmodium falciparum HB3 blood-stage proliferation; at 28.7 µM (top of the series). The gist of the method:
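P. falciparum HB3 grown in erythrocytes (0.3% parasitemia, 2.5% hematocrit final) with compound for 72 h at 37 C, 5% CO2. Parasite DNA detected by SYBR Green after saponin/triton lysis overnight; normalized to 0.29 uM artemisinin and DMSO.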

Assay [14] can be described thus: Identifying Small Molecule Inhibitors of Pancreatic Cancer Stem Cells (SN12C, Spheroid) (AID 1259360; active means well fitted curve in the direction sought with a large enough effect; an effect the other way counts as inactive or inconclusive;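 further: 100% = DMSO-treated cells and 0% = wells without cells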). To be noted: Potency: SN12C spheroid viability. The gist of the method:
(§3)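 Monolayer and spheroid cultures are compared. Spheroids form over 14 days in stem cell medium on hydrogel-coated low-attachment plates, then are exposed to compound for 48 h before CellTiter-Glo luminescence.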

Assay [15] in a line: qHTS Screen of the MIPE 4.0 Collection Against Ewings Sarcoma (EW8) (AID 1259255; active means well fitted curve in the direction sought with a large enough effect; an effect the other way counts as inactive or inconclusive; further: nearly all actives have a fitted effect of over 35% in size; further: potency means the concentration at half of the fitted maximal effect;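 on viability: 100% = DMSO-treated cells and 0% = medium-only wells without cells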). In outline:
as §2

Assay [16] can be described thus: Identifying Small Molecule Inhibitors of Pancreatic Cancer Stem Cells (Panc1, Spheroid) (AID 1259359; active means well fitted curve in the direction sought with a large enough effect; an effect the other way counts as inactive or inconclusive;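 further: potency means the concentration at half of the fitted maximal effect; compound exposure lasted 48 h before reading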). The note with it: Panc1 spheroid cancer stem cell viability. The gist of the method: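 Viability is scored by CellTiter-Glo luminescence 48 h after dosing, expressed as percent activity against vehicle and no-cell references. Spheroid formats rely on cells cultured 14 days in stem cell media beforehand.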

The nature of assay [17]: Identifying Small Molecule Inhibitors of Pancreatic Cancer Stem Cells (A2780, Spheroid) (AID 1259357; active means well fitted curve in the direction sought with a large enough effect; an effect the other way counts as inactive or inconclusive;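 further: compound exposure lasted 48 h before the ATP luminescence read; 100% = DMSO treated cells and 0% = wells without cells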). To be noted: Potency: A2780 spheroid viability. The gist of the method:
as §3

Assay [18] is described as follows: qHTS assay to identify small molecule inhibitors of chordoma cells - UCH-2 (AID 1259356; active means well fitted curve in the direction sought with a large enough effect; an effect the other way counts as inactive or inconclusive; further: on the % scale 0 is the no-effect control and ±100 the full control effect).

Each structure is given as a SMILES string. Records with an inconclusive call do not appear. Active and inactive are the calls of the source. Unless noted, how the calls were made is not given here.

In assay [1], `Cn1cc(C=C2C(=O)Nc3cccnc32)c2ccccc21` displayed a parasite growth, % of DMSO control of 42.6%. Also, the parasite growth remaining, % of DMSO control (lower = more inhibition) in assay [2] was found to be 82.2%. In [3], the parasite growth, % of control (lower = inhibition) came out at 53%. The same compound returned a growth, % of control in assay [4] of 2.02%. Moreover, in assay [5], the cell viability, % of control (lower = more cytotoxic) came out at 111%. Further, in [6], the viability (% of control) was determined as 63.5%. In addition, the Potency result in assay [7], in assay [8], in assay [9] and in assay [10] was “inactive” each time.
In [1], `O=C(Nc1cccc(Br)c1)c1cccc(S(=O)(=O)N2CCCCCC2)c1` gave a parasite growth, % of DMSO control of 55.6%. Besides, in [2], the parasite growth remaining, % of DMSO control (lower = more inhibition) came to 51.8%. In addition, in assay [3], the parasite growth, % of control (lower = inhibition) is 72.2%. In addition, the growth, % of control in assay [4] was found to be 21.1%. In assay [5], the cell viability, % of control (lower = more cytotoxic) was 296%. The viability (% of control) in assay [6] amounted to 76%. In addition, the Potency entry in [7] and in [8] was “inactive” each time. Also, the Potency in [9] was 23.5 µM (active).
For the compound `CN(C)Cc1ccc(-c2nc3cccc4c3n2CCNC4=O)cc1`, the remaining parasite growth % (stronger effect = lower value) in [11] is 86.1%. Also, in [12], the activity, percent of control was 90%. The remaining proliferation (% of control), lower = more inhibition in assay [13] is 94%. This compound also gave a parasite growth, % of DMSO control in assay [1] of 64%. In addition, in assay [2], the parasite growth remaining, % of DMSO control (lower = more inhibition) was determined as 100%. For the same compound, the parasite growth, % of control (lower = inhibition) in [3] was found to be 73.5%. The compound also returned a growth, % of control in assay [4] of 97%. Also, the cell viability, % of control (lower = more cytotoxic) in assay [5] was found to be 15.8%. Also, the viability (% of control) in [6] turned out to be 4.01%. The Potency result in assay [7], in assay [8] and in [14] was “inactive” in each case. Moreover, the Potency in [9] is 18.7 µM (active).
As for `CC(C)C(C)C=CC(C)C1CCC2C3=CC=C4CC(O)CCC4(C)C3CCC21C` (configuration not stated), the parasite growth remaining, % of DMSO control (lower = more inhibition) in [2] stood at 102%. The compound further registered a growth, % of control in assay [4] of 98%. Further, the cell viability, % of control (lower = more cytotoxic) in [5] amounted to 136%. In addition, the viability (% of control) in assay [6] turned out to be 127%. The Potency result in assay [7], in [8], in assay [15] and in [10] was “inactive” each time.
For `c1ccc2c(-c3cnn4cc(-c5ccc(N6CCNCC6)cc5)cnc34)ccnc2c1`, the remaining parasite growth % (stronger effect = lower value) in assay [11] was -1.65%. Moreover, the activity, percent of control in [12] was -0.291%. This compound also gave a parasite growth, % of DMSO control in assay [1] of 4.34%. In addition, the parasite growth remaining, % of DMSO control (lower = more inhibition) in [2] was 5.98%. Further, the parasite growth, % of control (lower = inhibition) in assay [3] was found to be 6.79%. Further, the growth, % of control in [4] came to 5.81%. For the same compound, the cell viability, % of control (lower = more cytotoxic) in [5] came out at 3.03%. In assay [6], the viability (% of control) was 3.05%. Besides, the Potency entry in assay [7], in [8], in assay [15] and in assay [10] was “inactive” throughout. Moreover, the Potency in assay [16] is 26.4 µM (active).
Consider `COc1cc2ncnc(-n3nc(-c4ccccn4)nc3N)c2cc1OC`, for which the remaining parasite growth % (stronger effect = lower value) in [11] came to 68.8%. Also, the activity, percent of control in assay [12] came out at 96.4%. The remaining proliferation (% of control), lower = more inhibition in assay [13] stood at 74%. In [1], this compound registered a parasite growth, % of DMSO control of 15.5%. In addition, in assay [2], the parasite growth remaining, % of DMSO control (lower = more inhibition) was 31.2%. Besides, the parasite growth, % of control (lower = inhibition) in assay [3] came to 11.1%. In assay [4], the growth, % of control was 6.36%. Moreover, the cell viability, % of control (lower = more cytotoxic) in assay [5] came out at 59.8%. For the same compound, in assay [6], the viability (% of control) is 46.1%. Besides, the Potency result in [7], in assay [8] and in assay [17] was “inactive” throughout. The Potency in assay [9] and in assay [10] was 18.7 µM (active) each time.
As for `C=C1C(=O)OC2C=C(C)CCC=C(C)CCC12` (configuration not stated), the parasite growth, % of DMSO control in assay [1] is 238%. The parasite growth remaining, % of DMSO control (lower = more inhibition) in assay [2] worked out at 104%. The parasite growth, % of control (lower = inhibition) in assay [3] is 108%. Also, the growth, % of control in assay [4] stood at 559%. For the same compound, the cell viability, % of control (lower = more cytotoxic) in [5] is 10.5%. The viability (% of control) in assay [6] came out at 11.5%. The Potency result in assay [7] and in assay [8] was “inactive” each time. Moreover, the Potency in [15] is 23.5 µM (active); in [10] it was 20.9 µM (active).
In assay [1], `CC1(C)O[C@H]2C[C@@H]3[C@H]4CCC5=CC(=O)C=C[C@]5(C)[C@@]4(F)[C@@H](O)C[C@]3(C)[C@]2(C(=O)CO)O1` returned a parasite growth, % of DMSO control of 38.4%. The parasite growth remaining, % of DMSO control (lower = more inhibition) in assay [2] worked out at 92.5%. For the same compound, the parasite growth, % of control (lower = inhibition) in assay [3] was 65.2%. Besides, the growth, % of control in assay [4] stood at 69%. In [5], the cell viability, % of control (lower = more cytotoxic) amounted to 37.9%. Besides, the viability (% of control) in [6] is 8.18%. Further, the Potency result in [7], in assay [8] and in assay [9] was “inactive” throughout. Moreover, in assay [18], the call was inactive.

The values above are taken from PubChem BioAssay (NCATS).
